# Bioassay records: PubChem BioAssay, several laboratories
# LANA-H2A inh: blocks KSHV LANA binding to histone H2A/H2B; 320,000 compounds, 0.6% hits; inhibition, % (no concentration beside the values); cell-free LANA-H2A/H2B peptide, fluorescence polarization; AID 2629; Q9QR71; in the data active means inhibition mostly above about 10%, no sharp cut-off; inactive means mostly below about 6.7%
# NOD2 RIPK2 PPI: inhibitors of human NOD2-RIPK2 interaction. O43353. CHO BLA complementation NOD2-RIPK2, CCF4 ratio. inhibition, % at 4.98 µM. 360,000 compounds, 0.38% hits. AID 624267; in the data active means inhibition above about 21%;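 further: 0% = vehicle only and 100% = reference blocker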
# TLR4 MyD88 comp: blocks binding of human TLR4 to MyD88 | HeLa CL3-4 TLR4/MyD88 BLA complementation, FRET ratio | O00206+Q99836 | 200,000 compounds, 0.18% hits | AID 861 | inhibition, % at 8.4 µM; in the data active means inhibition above about 25%;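 further: 0% = vehicle and 100% = reference inhibitor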
# Target sequence (O00206 whole entry, looked up): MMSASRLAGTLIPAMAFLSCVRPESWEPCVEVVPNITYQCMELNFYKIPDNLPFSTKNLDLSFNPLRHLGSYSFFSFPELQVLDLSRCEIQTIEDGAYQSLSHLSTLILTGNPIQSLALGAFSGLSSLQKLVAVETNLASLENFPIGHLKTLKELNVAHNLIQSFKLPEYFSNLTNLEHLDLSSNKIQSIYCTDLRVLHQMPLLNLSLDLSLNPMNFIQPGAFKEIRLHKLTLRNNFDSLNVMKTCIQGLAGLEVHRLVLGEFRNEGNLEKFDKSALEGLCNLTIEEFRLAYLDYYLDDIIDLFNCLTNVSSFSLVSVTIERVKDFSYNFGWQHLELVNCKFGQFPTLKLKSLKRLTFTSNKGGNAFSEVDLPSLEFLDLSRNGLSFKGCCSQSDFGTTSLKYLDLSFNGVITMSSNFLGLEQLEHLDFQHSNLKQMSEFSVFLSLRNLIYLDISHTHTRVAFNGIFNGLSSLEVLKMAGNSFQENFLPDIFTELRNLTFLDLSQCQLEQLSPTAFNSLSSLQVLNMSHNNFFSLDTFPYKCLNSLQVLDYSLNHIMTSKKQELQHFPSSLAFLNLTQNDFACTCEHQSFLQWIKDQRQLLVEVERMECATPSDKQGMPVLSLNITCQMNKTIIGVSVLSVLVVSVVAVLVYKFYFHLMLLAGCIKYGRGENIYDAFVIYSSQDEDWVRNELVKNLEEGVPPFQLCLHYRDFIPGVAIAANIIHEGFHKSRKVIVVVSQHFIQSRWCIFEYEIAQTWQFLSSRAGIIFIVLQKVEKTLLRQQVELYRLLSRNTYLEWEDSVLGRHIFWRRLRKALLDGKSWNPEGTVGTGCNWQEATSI
# Target sequence (Q99836 whole entry, looked up): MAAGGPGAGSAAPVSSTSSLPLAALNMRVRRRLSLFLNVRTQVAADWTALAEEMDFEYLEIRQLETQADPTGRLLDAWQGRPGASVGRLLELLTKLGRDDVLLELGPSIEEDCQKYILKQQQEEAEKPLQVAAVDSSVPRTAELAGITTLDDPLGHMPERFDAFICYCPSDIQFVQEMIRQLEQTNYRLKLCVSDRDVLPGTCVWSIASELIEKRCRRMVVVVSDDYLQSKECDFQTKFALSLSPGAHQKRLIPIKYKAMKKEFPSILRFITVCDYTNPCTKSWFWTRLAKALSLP
# m5-HT2A agonist: mouse HTR2A agonism via beta-arrestin recruitment | P35363 | CHO-K1 mHTR2A beta-arrestin complementation, luminescence; percent of 30 µM serotonin response | activation, % at 7.6 µM | 360,000 compounds, 0.66% hits;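 active means activation above a run cutoff, the mean activation of all tested compounds plus 3 SD, cut at about 14% in these data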;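 further: 0% = plate median of compound wells and 100% = 30 µM serotonin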
# TLR9-MyD88 block: TLR9-MyD88 interaction inhibition | inhibition, % at 4.98 µM | CHO BLA complementation TLR9-MyD88, CCF4 FRET ratio | 340,000 compounds, 0.21% hits;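 active means inhibition above the mean over all tested compounds plus 3 SD, cut at about 21% in these data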;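 further: 0% = DMSO only wells and 100% = clavulanate BLA inhibitor control wells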
# Rtt109 Vps75: blocks Candida albicans Rtt109/Vps75 acetyltransferase activity; purified Rtt109/Vps75, ThioGlo CoA-SH fluorescence, 4 h; Q5AAJ8; inhibition, % at 34.9 µM; 330,000 compounds, 0.16% hits; AID 540336;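 active means inhibition of at least 50% in every replicate; inconclusive means best replicate reaches 50% inhibition but some replicates fall short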
# OPRM1 ag: activates human mu opioid receptor in HTR2A counterscreen | AID 624380 | U2OS OPRM1 beta-arrestin PathHunter, luminescence; DMSO 0%, DAMGO 9.3 µM 100% | shares compounds with m5-HT2A agonist | activation, % at 9.3 µM | 2,300 compounds, 5.3% hits;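 active means mean activation above the mean of DMSO-only wells plus 3 SD, cut at about 0.5% in these data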
# m5-HT2A ag conf: mouse HTR2A agonism confirmed; shares compounds with m5-HT2A agonist; CHO-K1 PathHunter beta-arrestin recruitment, luminescence; DMSO 0%, 30 µM serotonin 100%; activation, % at 7.6 µM; 2,300 compounds, 19% hits; AID 624381;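 active means mean activation across triplicates above the hit threshold derived in the original primary screen, cut at about 15% in these data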
# * marks the source's active call; other numbers are inactive results; ? = inconclusive; · = no result shown. Shown are actives, neighbours in structure and some others; about 1.8% of the full set was active somewhere.
SMILES,LANA-H2A inh,NOD2 RIPK2 PPI,TLR4 MyD88 comp,m5-HT2A agonist,TLR9-MyD88 block,Rtt109 Vps75,OPRM1 ag,m5-HT2A ag conf
Cn1nc(C(C)(C)C)cc1C(=O)N1CCCC(C)(C(=O)NS(=O)(=O)C2CC2)C1 (stereo unspecified),·,-4,·,4,·,·,·,·
O=C(CSc1n[nH]c(-c2ccco2)n1)Nc1sc2c(c1C(=O)Nc1ccccc1)CCCC2,-2,-1,-5,16*,6,10,0,18*
CC(C)C[C@H]1CN(CCCC[C@@H]2CNC(=O)C(=O)N2CC2CCCCC2)C(=O)C(=O)N1CC1CCCCC1,·,3,·,0,·,·,·,·
Cc1cccc(-n2ncc3c2CCCC3NC(=O)C2(C(N)=O)CC2)c1C (stereo unspecified),0,2,·,15*,4,-8,0,0
CCN(CC(=O)NC1CC1)S(=O)(=O)c1ccc(C)cc1,-1,-5,·,15*,-3,0,-1,-5
C=C1[C@H]2O[C@H]2[C@@H](OC(C)=O)[C@@]2(C)[C@@H](OC(C)=O)C[C@@H](OC(C)=O)[C@@](C)(O)[C@@H]2[C@@H](OC(C)=O)[C@@]2(O)[C@@H](C)C(=O)O[C@H]2[C@H]1Cl,·,-10,·,-2,-1,-4,·,·
CCN(CC)C1CCN(C(=O)c2cc(COc3ccc(-n4cncn4)cc3)on2)C1 (stereo unspecified),1,-6,·,16*,1,33,-1,-3
Cc1cccc(C)c1OCCCCn1cnc2ccccc2c1=O,0,4,8,-5,-5,0,·,·
CC1CN(CC(O)c2ccc(Br)cc2)CCO1 (stereo unspecified),·,2,·,0,7,0,·,·
CCC(C)Oc1nc2c(c(=O)n(C)c(=O)n2C)n1C (stereo unspecified),-1,-2,·,17*,13,-3,-1,-2
C[C@H](NC(=O)[C@@H]1CSC2c3ccccc3C(=O)N21)C(=O)NCc1c(F)cccc1Cl (stereo partly specified),-3,-1,·,17*,-6,-4,0,-4
Cc1c(C(=O)Nc2ccc(-c3nnc4n3CCCCC4)cc2)oc2ccc(Br)cc12,0,-1,2,18*,-9,2,0,2
O=C1C2C(c3cccc(/C=C/c4ccccc4)c3)CC=CC2C(c2ccc(C(F)(F)F)cc2)N1Cc1ccccc1 (stereo unspecified),1,-1,·,17*,1,2,-1,-5
CC1=C(C(=O)N2CCCCCC2)CC(CC(=O)NC2CCCC2)C(=O)N1Cc1ccccc1 (stereo unspecified),·,-12,·,12,·,·,·,·
CCCOc1ccc(/C(O)=C2/C(=O)C(=O)N(CCOC)C2c2cccnc2)cc1 (stereo unspecified),4,·,8,·,·,·,·,·
Nc1nc(CN2CCN(c3cccc(Cl)c3)CC2)nc(N2CCCc3ccccc32)n1,-2,3,-1,24*,-13,-4,0,77*
Cc1ccc(N(C)S(=O)(=O)c2cccc(C(=O)Oc3ccc4c(C)cc(=O)oc4c3)c2)cc1,4,-6,7,19*,0,-2,0,-3
Cc1ccc2c(c1)[nH]c1c(N3CCN(Cc4ccccc4)CC3)ncnc12,-3,-3,-6,-1,0,7,·,·
CCc1ccc(NC(=O)CSc2nc3nc(C)cc(C)n3n2)cc1,2,4,·,18*,7,1,0,-2
CC[C@]1(C(=O)OC)[C@H]2C(=O)N(Cc3ccccc3)C(=O)[C@H]2[C@H]2CN(C)C(=NCc3ccccc3)N21,·,0,·,21*,-2,0,0,-2
CC(=O)OC(C(=O)Nc1nccs1)c1ccccc1 (stereo unspecified),-5,-8,·,16*,-15,-1,-1,-2
Cc1ccc(NC(=O)CN(C)C(=O)Cn2c(=O)oc3ccccc32)cc1,0,-4,·,-1,8,0,·,·
Cc1ccc(-c2nc3ccccc3c(=O)n2O)cc1,4,7,·,-1,-13,-1,·,·
O=S(=O)(NCc1csc(-c2cccnc2)n1)c1ccc(Br)cc1,-8,-4,·,8,2,5,·,·
